Assay results from PubChem BioAssay AID1159580 (chemical genetic matrix, 2015).
“And” between values parts separate entries of the source, which are not always exact repeats. Equal values may be shown once. Hit rate of the full screen: of about 5,500 compounds, about 2,000 (36%) were called active. Another 18% or so got no clear call; they are omitted. No stated cut-off is given here; in the data, active means normalized growth mostly below about 0.91 (no sharp cut-off); inconclusive means no clear call, values can overlap the other calls; inactive means mostly above about 0.92. The list shows a part of the results.

Assay: chemical genetic growth profiling, strain panel (AID 1159580);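 further: tested at 20 µM; growth read once vehicle control cultures reached saturation at 30 °C; 1 = growth at the plate median or of vehicle wells; lower values mean less growth of the strain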
Conditions: growth OD

Measured: normalized growth

CNC(=O)Oc1ccc2c(c1)C1(C)CCN(C)C1N2C (centres undefined)
inactive: S. cerevisiae deletion strains, locus YAL013W, strain DEP1, active compounds read low 0.999 | S. cerevisiae deletion strains, locus YAL040C, strain CLN3, active compounds read low 0.99 | S. cerevisiae deletion strains, locus YBR021W, strain FUR4, active compounds read low 1.04 and 1.03 | S. cerevisiae deletion strains, locus YBR229C, strain ROT2, active compounds read low 1 and 1.01 | S. cerevisiae deletion strains, locus YCL029C, strain bik1, active compounds read low 0.991 and 1.01 | S. cerevisiae deletion strains, locus YCL061C, strain MRC1 (second series), active compounds read low 0.978 | S. cerevisiae deletion strains, locus YDL035C, strain GPR1, active compounds read low 1.01 and 1 | S. cerevisiae deletion strains, locus YDL074C, strain BRE1, active compounds read low 1.01 and 1 | S. cerevisiae deletion strains, locus YDL101C, strain DUN1, active compounds read low 0.994 and 0.998 | S. cerevisiae deletion strains, locus YDL134C, strain PPH21, active compounds read low 1.06 and 1 | S. cerevisiae deletion strains, locus YDL185W, strain tfp1, active compounds read low 0.966 and 1.01 | S. cerevisiae deletion strains, locus YDL192W, strain arf1, active compounds read low 1.02 and 1.01 | S. cerevisiae deletion strains, locus YDR101C, strain arx1, active compounds read low 0.98 and 1.01 | S. cerevisiae deletion strains, locus YDR150W, strain NUM1, active compounds read low 1.01 | S. cerevisiae deletion strains, locus YDR162C, strain NBP2, active compounds read low 1.01 and 0.986 | S. cerevisiae deletion strains, locus YDR318W, strain mcm21, active compounds read low 1.02 and 1.01 | S. cerevisiae deletion strains, locus YDR363W, strain ESC2, active compounds read low 0.964 | S. cerevisiae deletion strains, locus YDR388W, active compounds read low 0.994 and 1.01 | S. cerevisiae deletion strains, locus YDR502C, strain sam2, active compounds read low 0.993 and 0.995 | S. cerevisiae deletion strains, locus YEL061C, strain CIN8, active compounds read low 1 and 1.01 | S. cerevisiae deletion strains, locus YER002W, strain NOP16, active compounds read low 0.993 | S. cerevisiae deletion strains, locus YER110C, active compounds read low 0.972 and 1.02 | S. cerevisiae deletion strains, locus YER155C, strain BEM2, active compounds read low 0.995 and 1.01 | S. cerevisiae deletion strains, locus YER167W, strain BCK2, active compounds read low 0.996 and 1.02 | S. cerevisiae deletion strains, locus YGL078C, strain dbp3, active compounds read low 1.01 | S. cerevisiae deletion strains, locus YGL086W, strain mad1, active compounds read low 0.957 and 1.01 | S. cerevisiae deletion strains, locus YGL248W, strain PDE1, active compounds read low 1.02 and 1.01 | S. cerevisiae deletion strains, locus YGR078C, strain PAC10, active compounds read low 1 and 0.991 | S. cerevisiae deletion strains, locus YGR135W, strain pre9, active compounds read low 1.04 and 0.982 | S. cerevisiae deletion strains, locus YGR229C, strain SMI1, active compounds read low 0.977 | S. cerevisiae deletion strains, locus YGR252W, strain gcn5, active compounds read low 1.2 and 0.984 | S. cerevisiae deletion strains, locus YHR030C, strain SLT2, active compounds read low 0.998 and 1.01 | S. cerevisiae deletion strains, locus YHR079C, strain IRE1 (second series), active compounds read low 0.976 and 1.02 | S. cerevisiae deletion strains, locus YHR094C, strain hxt1, active compounds read low 0.991 and 1.01 | S. cerevisiae deletion strains, locus YHR129C, strain ARP1, active compounds read low 1 and 1.02 | S. cerevisiae deletion strains, locus YHR200W, strain rpn10, active compounds read low 0.995 and 1.01 | S. cerevisiae deletion strains, locus YIL066C, strain RNR3, active compounds read low 1 and 1.01 | S. cerevisiae deletion strains, locus YIL073C, strain SPO22, active compounds read low 0.935 and 1.03 | S. cerevisiae deletion strains, locus YIL125W, strain kgd1, active compounds read low 0.995 and 1.02 | S. cerevisiae deletion strains, locus YIR030C, strain dcg1, active compounds read low 1 and 1.02 | S. cerevisiae deletion strains, locus YJL095W, strain BCK1, active compounds read low 1.06 and 1.02 | S. cerevisiae deletion strains, locus YJL134W, strain LCB3, active compounds read low 0.997 and 1 | S. cerevisiae deletion strains, locus YJL168C, strain set2, active compounds read low 0.983 and 1.01 | S. cerevisiae deletion strains, locus YJL187C, strain SWE1 (second series), active compounds read low 1.01 and 1 | S. cerevisiae deletion strains, locus YJR043C, strain POL32, active compounds read low 1.02 and 1.04 | S. cerevisiae deletion strains, locus YJR075W, strain HOC1, active compounds read low 0.98 and 0.984 and 0.995 | S. cerevisiae deletion strains, locus YKL009W, strain mrt4, active compounds read low 1.02 and 1.04 | S. cerevisiae deletion strains, locus YKL068W, active compounds read low 0.976 and 1 | S. cerevisiae deletion strains, locus YKL085W, strain MDH1 (second series), active compounds read low 0.98 and 1.02 | S. cerevisiae deletion strains, locus YKL085W, strain MDH1, active compounds read low 0.98 and 1.02 | S. cerevisiae deletion strains, locus YKL190W, strain CNB1, active compounds read low 1.01 | S. cerevisiae deletion strains, locus YKR001C, strain vps1, active compounds read low 1 and 1.02 | S. cerevisiae deletion strains, locus YLR039C, strain RIC1, active compounds read low 1.11 and 1.07 | S. cerevisiae deletion strains, locus YLR058C, strain SHM2, active compounds read low 1.02 and 1.01 | S. cerevisiae deletion strains, locus YLR102C, strain apc9, active compounds read low 0.974 and 1.02 | S. cerevisiae deletion strains, locus YLR262C, strain YPT6, active compounds read low 1.14 and 1.01 | S. cerevisiae deletion strains, locus YLR268W, strain sec22, active compounds read low 0.995 and 0.998 | S. cerevisiae deletion strains, locus YLR330W, strain CHS5, active compounds read low 1 and 1.01 | S. cerevisiae deletion strains, locus YLR342W, strain FKS1 (second series), active compounds read low 1.03 and 1.05 | S. cerevisiae deletion strains, locus YLR371W, strain rom2, active compounds read low 0.979 and 1.02 | S. cerevisiae deletion strains, locus YLR418C, strain cdc73, active compounds read low 1 and 0.92 | S. cerevisiae deletion strains, locus YML016C, strain PPZ1, active compounds read low 0.99 and 1.01 | S. cerevisiae deletion strains, locus YML032C, strain rad52, active compounds read low 1.04 and 1.02 | S. cerevisiae deletion strains, locus YML124C, strain tub3, active compounds read low 0.992 and 1 | S. cerevisiae deletion strains, locus YMR078C, strain ctf18, active compounds read low 0.981 and 1.02 | S. cerevisiae deletion strains, locus YMR223W, strain ubp8, active compounds read low 1.03 and 1.02 | S. cerevisiae deletion strains, locus YMR263W, strain SAP30, active compounds read low 0.983 and 0.988 | S. cerevisiae deletion strains, locus YMR307W, strain GAS1, active compounds read low 1 and 1.24 and 1.1 | S. cerevisiae deletion strains, locus YNL067W, strain RPL9B, active compounds read low 0.993 and 1 | S. cerevisiae deletion strains, locus YNL128W, strain TEP1, active compounds read low 0.977 and 0.975 | S. cerevisiae deletion strains, locus YNL153C, strain GIM3, active compounds read low 1 | S. cerevisiae deletion strains, locus YNL175C, strain NOP13, active compounds read low 1.01 | S. cerevisiae deletion strains, locus YNL197C, strain WHI3, active compounds read low 1 | S. cerevisiae deletion strains, locus YNL224C, strain SQS1, active compounds read low 0.999 | S. cerevisiae deletion strains, locus YNL233W, strain BNI4, active compounds read low 0.999 and 0.995 | S. cerevisiae deletion strains, locus YNL250W, strain rad50, active compounds read low 0.94 and 1.02 | S. cerevisiae deletion strains, locus YNL271C, strain bni1, active compounds read low 0.994 and 1.02 | S. cerevisiae deletion strains, locus YNL298W, strain CLA4, active compounds read low 0.993 and 1.02 | S. cerevisiae deletion strains, locus YNL307C, strain MCK1, active compounds read low 0.989 and 1.01 | S. cerevisiae deletion strains, locus YNL322C, strain KRE1, active compounds read low 0.961 and 0.998 and 1.01 | S. cerevisiae deletion strains, locus YNR052C, strain pop2, active compounds read low 1.01 and 1.02 | S. cerevisiae deletion strains, locus YOL006C, strain TOP1, active compounds read low 0.949 and 0.93 | S. cerevisiae deletion strains, locus YOL012C, strain htz1 1.18 and 1.01 | S. cerevisiae deletion strains, locus YOL147C, strain pex11, active compounds read low 0.995 and 1.01 | S. cerevisiae deletion strains, locus YOR061W, strain CKA2, active compounds read low 1 and 1.01 | S. cerevisiae deletion strains, locus YOR069W, strain VPS5, active compounds read low 0.996 and 1.01 | S. cerevisiae deletion strains, locus YOR083W, strain WHI5 (second series), active compounds read low 1.01 | S. cerevisiae deletion strains, locus YOR136W, strain idh2, active compounds read low 0.979 and 1.01 | S. cerevisiae deletion strains, locus YOR144C, strain elg1, active compounds read low 1 and 1.01 | S. cerevisiae deletion strains, locus YOR184W, strain ser1, active compounds read low 1.05 and 1.06 | S. cerevisiae deletion strains, locus YOR316C, strain cot1, active compounds read low 0.988 and 1.02 | S. cerevisiae deletion strains, locus YPL055C, strain LGE1, active compounds read low 0.987 | S. cerevisiae deletion strains, locus YPL241C, strain CIN2, active compounds read low 1.01 | S. cerevisiae deletion strains, locus YPR119W, strain clb2, active compounds read low 0.984 and 1.01 | S. cerevisiae deletion strains, locus YPR141C, strain kar3, active compounds read low 0.981 and 1.02 | S. cerevisiae deletion strains, locus YPR163C, strain tif3, active compounds read low 0.992 and 1.01 | S. cerevisiae deletion strains, locus YPR167C, strain met16, active compounds read low 0.999 and 1.02 | S. cerevisiae deletion strains, strain wtn01, active compounds read low 0.962 and 1 | S. cerevisiae strains, strain wild type, active compounds read low 1.01
